Measured values from publication PMC6792352, “Limited Chemical Structural Diversity Found to Modulate Thyroid Hormone Receptor in the Tox21 Chemical Library” (Environmental Health Perspectives, 2019).
Structures can show the parent of a compound that is named as a salt.

system: thyroid hormone receptor (endogenous TRα and TRβ); set-up: species or system GH3-TRE-Luc (rat pituitary); GH3-TRE-Luc luciferase reporter, antagonist mode against 1 nM T3, loss of signal, qHTS; conditions: read-out: Average AC50 (uM) GH3-TRE-Antag, antagonist mode, 1 nM T3, no GH3 cytotoxicity hit

Row | SMILES | AC50
1 | C(CCOCC1CO1)COCC1CO1 (stereo not drawn) [1,4-Butanediol diglycidyl ether] | 37.9 µM
2 | O=C(N/N=C/c1ccc([N+](=O)[O-])o1)c1ccc(O)cc1 [Nifuroxazide] | 13.7 µM
3 | CC(C)C(O)(c1ccc(OC(F)(F)F)cc1)c1cncnc1 (stereo not drawn) [Flurprimidol] | 70.7 µM
4 | O=C(CCCCCCCCC#CI)Oc1ccccc1 [Phenyl 11-iodo-10-undecynoate] | 21.5 µM
5 | CO/N=C(/C(=O)OC)c1ccccc1COc1ccccc1C [Kresoxim-methyl] | 3.65 µM
6 | C[C@H]1O[C@@H](O[C@H]2[C@@H](O)C[C@H](O[C@H]3[C@@H](O)C[C@H](O[C@H]4CC[C@@]5(C)[C@H](CC[C@@H]6[C@@H]5C[C@@H](O)[C@]5(C)[C@@H](C7=CC(=O)OC7)CC[C@]65O)C4)O[C@@H]3C)O[C@@H]2C)C[C@H](O)[C@@H]1O [Digoxin] | > 50 µM
7 | CCCCCC/C=C\CCCCCCCC(=O)O [(Z)-Hexadec-9-enoic acid] | 44.5 µM
8 | c1cc2c(c(NC3=NCCN3)c1)CCCC2 [Tramazoline tosylate] | 37.5 µM
9 | Cc1cc(OI)c(C(C)C)cc1-c1cc(C(C)C)c(OI)cc1C [Thymol iodide] | 37.3 µM
